Data on 24 compounds can be found in PubChem BioAssay.

Values joined by “and” are separate entries in the source; they are usually repeats but may differ in a detail not shown here. Equal entries are not always repeated. Active and inactive are the calls of the source.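 Rule for the calls, unless noted: active = compounds whose cell count with miR-34 switched on is under 0.7 times the count with it off; inactive = the rest.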

Test [1] can be described thus: sensitizers of A549 cells to miR-34 induction, primary screen, imaging, A549 dox-inducible miR-34, nuclei and caspase counts (AID 1347080). Note: test concentration not given here. The following applies: A549 miR-34 inducible, Hoechst nuclei count, 48 h.
A short description of test [2]: survival rescue of mitochondrial mutant cells in low glucose, primary screen, MELAS cybrids, Rieske KO mouse fibroblasts, CellTiter-Glo (AID 1508586;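 active = mean z-score across replicates of 1.96 or higher in either the MELAS or the Rieske mutant cell line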;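 note: test concentration not given here; z relative to plate mean and SD of compound and empty wells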).
Test [3] can be described thus: viability rescue of complex I mutant cybrids, primary screen, cell-based, galactose medium, ATP luminescence (AID 1645843;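 active = z-score of at least 1.8 in each of two replicates, scored against plate mean and spread of sample wells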;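 note: positive z means more ATP and so rescue of galactose-driven cybrid death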). The following applies: complex I mutant cybrid cells, 72 h, stronger effect = higher value.
Setting [4] is: stronger effect = lower value, cell number ratio, induced over uninduced.
The mark [5] stands for this setting: measured here: relative caspase fold change +Dox/-Dox.
Where [6] appears, read: measured here: total cells with miR-34 induction, stronger effect = lower value.
Where [7] appears, read: measured here: total cells without miR-34 induction.
Where [8] appears, read: MELAS cybrid survival, CellTiter-Glo 48 h, stronger effect = higher value.
The mark [9] stands for this setting: Rieske KO mouse fibroblast survival, CellTiter-Glo 72 h.

For the compound `CSc1n[nH]c(-c2ccc(Cl)cc2)n1`, the fold change in test [1] (setting [4]) is 0.939 (inactive); in test [1] (setting [5]), 0.52. Further, the cell count in test [1] (setting [6]) was 8540; in test [1] (setting [7]), 9100. Moreover, the z-score in test [2] (setting [8]) is 1.97 (active); in test [2] (setting [9]), -0.569; in test [3], 0.11 (inactive).
For `Cc1cc(C)nc(-c2cnn(CC(=O)Nc3cc(C)nn3-c3ccccn3)c2)n1`, the fold change in test [1] (setting [4]) is 0.882 (inactive); in test [1] (setting [5]) it was 1.32. For the same compound, the cell count in test [1] (setting [6]) was found to be 5870; in test [1] (setting [7]), 6650. Further, the figures for the z-score in test [2] (setting [8]), in test [2] (setting [9]) and in test [3] were -0.672 (inactive), -0.181 and -0.415 (inactive), respectively.
As to `CCc1ccc(CNC(=O)Nc2nc(C)n(C(C)C)n2)nc1`, the fold change was 0.86 (inactive) in test [1] (setting [4]) and 1.49 in test [1] (setting [5]). Moreover, the cell count came out at 7770 in test [1] (setting [6]) and 9030 in test [1] (setting [7]). Further, the z-score in test [2] (setting [8]) was 0.0188 (inactive); in test [2] (setting [9]) it was 0.8; in test [3], -0.525 (inactive).
Consider `O=C(O)c1ccc(-c2ccccc2Cl)o1`, for which the fold change in test [1] (setting [4]) was 0.867 (inactive); in test [1] (setting [5]), 0.416. Also, the cell count in test [1] (setting [6]) came out at 7840; in test [1] (setting [7]) it was 9050. Also, the z-score is -0.894 (inactive) in test [2] (setting [8]), 0.4 in test [2] (setting [9]) and 0.53 (inactive) in test [3].
In the case of `O=c1[nH]cnc2sc3c(c12)CCCC3`, the values for the fold change in test [1] (setting [4]) and in test [1] (setting [5]) were 0.885 (inactive) and 0.876, respectively. Further, the cell count in test [1] (setting [6]) was 8460; in test [1] (setting [7]), 9560. In addition, the z-score in test [2] (setting [8]) is -0.212 (inactive); in test [2] (setting [9]), 0.0845; in test [3] it was 0.635 (inactive).
Turning to `CNC(=O)c1ccccc1-c1cccc2ccccc12`, the fold change in test [1] (setting [4]) was 0.918 (inactive); in test [1] (setting [5]), 0.701. For the same compound, the cell count in test [1] (setting [6]) was 8250; in test [1] (setting [7]), 8980. In addition, the z-score in test [2] (setting [8]) is -0.403 (inactive); in test [2] (setting [9]) it was -0.242; in test [3] it was -0.535 (inactive).
Turning to `O=C1CN(C(=O)Nc2nncs2)CCN1Cc1cccc(F)c1`, the values for the fold change in test [1] (setting [4]) and in test [1] (setting [5]) were 0.896 (inactive) and 1.07, respectively. Moreover, the cell count in test [1] (setting [6]) was 9320; in test [1] (setting [7]), 10400. Besides, the z-score in test [2] (setting [8]) was 0.315 (inactive); in test [2] (setting [9]), -0.441; in test [3] it was -0.53 (inactive).
For `OCCN1CC(O)C(O)C(O)C1CO` (stereo not drawn), the fold change in test [1] (setting [4]) is 0.949 (inactive) and 0.938 (inactive); in test [1] (setting [5]), 1.7 and 0.717. Moreover, the cell count in test [1] (setting [6]) was 10100 and 10300; in test [1] (setting [7]) it was 10600 and 11000. Further, the z-score is -0.386 (inactive) in test [2] (setting [8]), 0.318 in test [2] (setting [9]) and 0.805 (inactive) in test [3].
Turning to `O=C(O)Cc1c[nH]c2ccccc12`, the fold change in test [1] (setting [4]) was 0.913 (inactive); in test [1] (setting [5]) it was 0.9. The values for the cell count in test [1] (setting [6]) and in test [1] (setting [7]) were 8300 and 9090, respectively. Also, the z-score in test [2] (setting [8]) was -0.643 (inactive); in test [2] (setting [9]) it was -0.265; in test [3], 0.49 (inactive).
As for `COc1ccc(-c2ncnc3sc(C)c(C)c23)c2cccnc12`, the fold change in test [1] (setting [4]) was 0.949 (inactive); in test [1] (setting [5]), 0.85. The cell count in test [1] (setting [6]) came to 7370; in test [1] (setting [7]) it was 7760. For the same compound, the z-score was 0.0989 (inactive) in test [2] (setting [8]), -0.295 in test [2] (setting [9]) and -0.525 (inactive) in test [3].
In the case of `NC1=NC(=O)C(=Cc2ccc(-c3ccc(C(=O)O)cc3)o2)S1`, the fold change in test [1] (setting [4]) is 0.91 (inactive); in test [1] (setting [5]) it was 0.479. Further, the cell count in test [1] (setting [6]) amounted to 8530; in test [1] (setting [7]), 9370. For the same compound, the z-score in test [2] (setting [8]) was 0.721 (inactive); in test [2] (setting [9]) it was -0.231; in test [3] it was 0.485 (inactive).
Consider `O=C(Nc1ccc(I)cc1)NC1CCCCC1`, for which the fold change in test [1] (setting [4]) was 0.864 (inactive); in test [1] (setting [5]), 0.498. Moreover, the cell count in test [1] (setting [6]) came to 7960; in test [1] (setting [7]), 9220. Further, the z-score is 0.185 (inactive) in test [2] (setting [8]), -0.338 in test [2] (setting [9]) and 1.05 (inactive) in test [3].
`CNc1nc(-c2cccc(OC)c2)ncc1F`: the fold change is 0.868 (inactive) in test [1] (setting [4]) and 1.04 in test [1] (setting [5]). Moreover, the cell count in test [1] (setting [6]) stood at 8700; in test [1] (setting [7]) it was 10000. The z-score was 0.0888 (inactive) in test [2] (setting [8]), -0.0676 in test [2] (setting [9]) and -0.485 (inactive) in test [3].
Turning to `NC(=O)c1cncc(Br)c1`, the fold change was 0.888 (inactive) in test [1] (setting [4]) and 0.503 in test [1] (setting [5]). The cell count came out at 8870 in test [1] (setting [6]) and 9990 in test [1] (setting [7]). Besides, the values for the z-score in test [2] (setting [8]), in test [2] (setting [9]) and in test [3] were 0.375 (inactive), -0.195 and 0.76 (inactive), respectively.
Regarding `c1nc(N2CCOCC2)c2[nH]cnc2n1`, the fold change is 0.913 (inactive) in test [1] (setting [4]) and 0.416 in test [1] (setting [5]). The results for the cell count in test [1] (setting [6]) and in test [1] (setting [7]) were 8460 and 9270, respectively. Also, the values for the z-score in test [2] (setting [8]), in test [2] (setting [9]) and in test [3] were -0.198 (inactive), -0.176 and 1.15 (inactive), respectively.
Consider `CC1OC(OCC2OC(Oc3c(-c4ccc(O)c(O)c4)oc4cc(O)cc(O)c4c3=O)C(O)C(O)C2O)C(O)C(O)C1O` (stereo not drawn), for which the fold change in test [1] (setting [4]) was 0.944 (inactive) and 0.91 (inactive); in test [1] (setting [5]), 1.42 and 0.851. The cell count in test [1] (setting [6]) was 10400 and 8400; in test [1] (setting [7]) it was 11000 and 9230. In addition, the z-score in test [2] (setting [8]) was -0.328 (inactive); in test [2] (setting [9]) it was -0.0914; in test [3] it was 0.225 (inactive).
In the case of `Fc1ccccc1-c1cc(NCc2ccncc2)n2nccc2n1`, the fold change in test [1] (setting [4]) was 1.06 (inactive); in test [1] (setting [5]), 0.296. For the same compound, the cell count was 4240 in test [1] (setting [6]) and 4020 in test [1] (setting [7]). The z-score in test [2] (setting [8]) was -1.56 (inactive); in test [2] (setting [9]), -0.13; in test [3] it was 0.425 (inactive).
Take `c1ccc(-c2noc(-c3cccc4cccnc34)n2)nc1`: the figures for the fold change in test [1] (setting [4]) and in test [1] (setting [5]) were 0.892 (inactive) and 1.13, respectively. Also, the cell count came to 7790 in test [1] (setting [6]) and 8740 in test [1] (setting [7]). Further, the z-score is -0.283 (inactive) in test [2] (setting [8]), 1.05 in test [2] (setting [9]) and 0.93 (inactive) in test [3].
Regarding `CCOC(=O)c1c(C)nn(-c2ccc(OC)cc2)c1C`, the fold change in test [1] (setting [4]) was 0.895 (inactive); in test [1] (setting [5]), 0.849. Besides, the cell count in test [1] (setting [6]) turned out to be 7720; in test [1] (setting [7]), 8620. Moreover, the figures for the z-score in test [2] (setting [8]), in test [2] (setting [9]) and in test [3] were 0.662 (inactive), 0.769 and 0.595 (inactive), respectively.
Regarding `CN1CCN(Cc2ccc(-c3nc(-c4cccnc4)cc(=O)[nH]3)cc2)CC1`, the values for the fold change in test [1] (setting [4]) and in test [1] (setting [5]) were 0.911 (inactive) and 1.1, respectively. In addition, the cell count in test [1] (setting [6]) was found to be 8750; in test [1] (setting [7]), 9610. For the same compound, the z-score was -0.317 (inactive) in test [2] (setting [8]), -0.261 in test [2] (setting [9]) and -0.55 (inactive) in test [3].
For the compound `O=C(O)c1sccc1S(=O)(=O)Nc1ccc(Cl)cc1`, the figures for the fold change in test [1] (setting [4]) and in test [1] (setting [5]) were 0.887 (inactive) and 0.469, respectively. Further, the cell count in test [1] (setting [6]) is 8810; in test [1] (setting [7]), 9930. In addition, the z-score in test [2] (setting [8]) is -0.651 (inactive); in test [2] (setting [9]), -0.438; in test [3], 0.48 (inactive).
For the compound `CCCCCC(O)C=CC1C(O)CC(=O)C1CCCCCCC(=O)O` (stereo not drawn), the fold change in test [1] (setting [4]) was 0.973 (inactive) and 0.918 (inactive); in test [1] (setting [5]), 0.603 and 0.896. The cell count is 9870 and 7520 in test [1] (setting [6]); 10100 and 8190 in test [1] (setting [7]). In addition, the z-score was -0.372 (inactive) in test [2] (setting [8]), 0.491 in test [2] (setting [9]) and 0.865 (inactive) in test [3].
With `CCCCNS(=O)(=O)c1ccccc1`, the values for the fold change in test [1] (setting [4]) and in test [1] (setting [5]) were 0.925 (inactive) and 0.335, respectively. Further, the cell count is 8780 in test [1] (setting [6]) and 9480 in test [1] (setting [7]). The z-score in test [2] (setting [8]) is -0.187 (inactive); in test [2] (setting [9]) it was 0.108; in test [3], 0.175 (inactive).
In the case of `O=C(NCCOc1cccnc1)c1ccc2ncsc2c1`, the fold change in test [1] (setting [4]) was 0.858 (inactive); in test [1] (setting [5]), 1.5. Besides, the cell count amounted to 7900 in test [1] (setting [6]) and 9210 in test [1] (setting [7]). The z-score was 0.0996 (inactive) in test [2] (setting [8]), -0.557 in test [2] (setting [9]) and -0.56 (inactive) in test [3].
